Test results: PubChem BioAssay (Tox21)
Records with an inconclusive call do not appear. A call without a number means that no potency is given here. Some compounds were tested as several samples or in several runs, with calls that do not always agree. Activity calls are given as the source filed them. Unless noted, calls come from the whole dose curve; as a rule, active = well fitted curve in the direction sought with a large enough effect in the repeat runs; inconclusive = weak or mixed curves; inactive = no such curve, though single readings can be large; an effect the other way counts as inactive or inconclusive.

Experiments:
[1] = qHTS assay to identify small molecule agonists of the peroxisome proliferator-activated receptor delta (PPARd) signaling pathway - cell viability counter screen (AID 743211); note: nearly all actives have a fitted effect of over 55% in size
Summary of the method: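 In the same wells used for beta-lactamase reporter measurement, cytotoxicity is scored by CellTiter-Glo. HEK293H PPARd-bla cells receive compound for 17 h at 37C following a 5 h settling period.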

[2] = target: Peroxisome proliferator-activated receptor delta (Homo sapiens) (UniProt Q03181); experiment: qHTS assay to identify small molecule agonists of the peroxisome proliferator-activated receptor delta (PPARd) signaling pathway (AID 743212; calls by dose curve;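 note: HEK293H cells with PPARd UAS beta-lactamase reporter GeneBLAzer system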)
Summary of the method: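 Steps: seed PPARd-bla HEK293H cells; incubate 5 h, 37 C, 5% CO2; add compounds in DMSO; incubate, 37 C; add LiveBLAzer B/G FRET substrate; hold 2 h at room temperature; measure fluorescence.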

[3] = qHTS assay to identify small molecule antagonists of the peroxisome proliferator-activated receptor delta (PPARd) signaling pathway - cell viability counter screen (AID 743213); note: nearly all actives have a fitted effect of over 50% in size
Summary of the method: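 PPARd-bla HEK293H cells were treated with compounds plus agonist L165041 (300 nM final) for 17 h at 37 C. Viability was then read in the same wells by CellTiter-Glo luminescence after 30 min at room temperature.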

[4] = qHTS assay to identify small molecule agonists of the farnesoid-X-receptor (FXR) signaling pathway - cell viability counter screen (AID 743218); note: nearly all actives have a fitted effect of over 45% in size
Summary of the method: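 Quantitative HTS counter screen measuring ATP-based viability via CellTiter-Glo luminescence in HEK 293T cells carrying a UAS-driven beta-lactamase reporter, after 16 h compound exposure at 37 C.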

[5] = qHTS assay to identify small molecule antagonists of the farnesoid-X-receptor (FXR) signaling pathway - cell viability counter screen (AID 743221; active = well fitted cell-killing curve with a large enough effect in the repeat runs, not every such curve was filed as active; note: nearly all actives have a fitted effect of over 50% in size)
Summary of the method: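 Here viability was scored by luminescence after CellTiter-Glo addition to wells already read for beta-lactamase. Prior treatment: compound plus CDCA (50 uM final), 16 h, 37 C, HEK 293T FXR-bla cells.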

[6] = target: Vitamin D3 receptor (Homo sapiens) (UniProt P11473); experiment: qHTS assay to identify small molecule agonists of the vitamin D receptor (VDR) signaling pathway (AID 743222; calls by dose curve)
Summary of the method: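 Tox21 cell reporter format: VDR-bla line, 16 h compound exposure in 5% CO2 at 37C, then fluorescence intensity after 2 h with LiveBLAzer B/G FRET substrate.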

[7] = target: Vitamin D3 receptor (Homo sapiens) (UniProt P11473); experiment: qHTS assay to identify small molecule antagonists of the vitamin D receptor (VDR) signaling pathway (AID 743223; active = well fitted inhibition curve with a large enough effect in the signal ratio in the repeat runs, not every such curve was filed as active; the % refers to the signal ratio)
Summary of the method: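 Inhibition of agonist-driven VDR signalling is scored in VDR-bla cells: 3 nM final 1alpha,25-dihydroxyvitamin D3 plus compound, 16 h at 37C, then beta-lactamase detection by FRET substrate fluorescence after 2 h.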

[8] = qHTS assay to identify small molecule agonists of the vitamin D receptor (VDR) signaling pathway - cell viability counter screen (AID 743224); note: series mostly up to about 63 µM; nearly all actives have a fitted effect of over 50% in size
Summary of the method: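 CellTiter-Glo viability readout on VDR-bla cells, measured after 16 h of compound treatment at 37C in the same wells.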

[9] = qHTS assay to identify small molecule antagonists of the vitamin D receptor (VDR) signaling pathway - cell viability counter screen (AID 743225); note: nearly all actives have a fitted effect of over 50% in size
Summary of the method: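 Compounds were pinned onto VDR-bla HEK 293T cells together with 1-alpha,25-dihydroxyvitamin D3 at 3 nM final. After 16 h at 37C and 5% CO2 plus the reporter readout, cell viability was measured by CellTiter-Glo luminescence (30 min, room temperature).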

[10] = qHTS assay to identify small molecule agonists of the NFkB signaling pathway (AID 1159509; active = well fitted curve in the direction sought with a large enough effect in the signal ratio in the repeat runs, not every such curve was filed as active; the % refers to the signal ratio; note: series mostly up to about 61 µM)
Summary of the method: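 Beta-lactamase reporter assay run in quantitative high-throughput format on an NF-kB-responsive ME-180 line, with 5 hr compound treatment and a FRET-based blue/green fluorescence readout.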

[11] = qHTS assay to identify small molecule agonists of the NFkB signaling pathway - cell viability counter screen (AID 1159515; calls by dose curve; note: series mostly up to about 61 µM; nearly all actives have a fitted effect of over 55% in size)
Summary of the method: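 Tox21 library compounds were tested for cytotoxicity against NFkB-bla ME-180 cells during a 5 hr exposure at 37 C. CellTiter-Glo luminescence served as the viability read-out.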

[12] = qHTS assay to identify small molecule agonists of the endoplasmic reticulum stress response signaling pathway (AID 1159516; active = well fitted activation curve with a large enough effect in the signal ratio in the repeat runs, not every such curve was filed as active; the % refers to the signal ratio)
Summary of the method: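 Fluorescence at 460 and 530 nm (405 nm excitation) reports beta-lactamase from an ER stress response element in HeLa cells treated 5 hr at 37 C.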

[13] = qHTS assay to identify small molecule agonists of the endoplasmic reticulum stress response signaling pathway - cell viability counter screen (AID 1159517; calls by dose curve)
Summary of the method: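 After overnight attachment, ESRE-bla HeLa cells were treated with Tox21 library compounds for 5 hr. CellTiter-Glo luminescence, read 30 min post-addition at room temperature, reported viability.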

[14] = qHTS assay to identify small molecule antagonists of the retinoid-related orphan receptor gamma (ROR-gamma) signaling pathway - cell viability counter screen (AID 1159520); note: nearly all actives have a fitted effect of over 50% in size
Summary of the method: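 Cytotoxicity was read from cellular ATP (CellTiter-Glo luminescence) after 16 hr at 37 C with 1 uM doxycycline induction. The inducer was added 2 hr after compound transfer to Tet-on ROR gamma CHO cells.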

[15] = target: Nuclear receptor ROR-gamma (Homo sapiens) (UniProt P51449); experiment: qHTS assay to identify small molecule antagonists of the retinoid-related orphan receptor gamma (ROR-gamma) signaling pathway (AID 1159521)
Summary of the method: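 Test compounds were applied to Tet-on RORγ CHO cells 2 h ahead of doxycycline hyclate (1 uM final). Luciferase reporter activity was quantified by luminescence after 16 h at 37 C and 5% CO2.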

[16] = qHTS assay to identify small molecule agonists of the AP-1 signaling pathway - cell viability counter screen (AID 1159525; calls by dose curve; note: nearly all actives have a fitted effect of over 55% in size)
Summary of the method: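 Intracellular ATP by Cell Titer Glo luminescence (30 min, RT) in the same ME-180 AP-1-bla wells after the 5 h compound exposure at 37 °C. Normalised to tetra n-octyl ammonium bromide and DMSO controls.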

[17] = qHTS assay to identify small molecule agonists of the AP-1 signaling pathway (AID 1159526; calls by dose curve; note: potency is the fitted concentration of half-maximal effect)
[18] = target: Peroxisome proliferator-activated receptor delta (Homo sapiens) (UniProt Q03181); experiment: qHTS assay to identify small molecule antagonists of the peroxisome proliferator-activated receptor delta (PPARd) signaling pathway (AID 743215; active = well fitted inhibition curve with a large enough effect in the signal ratio in the repeat runs, not every such curve was filed as active; the % refers to the signal ratio;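 note: cells stimulated with agonist L165041 at 300 nM final during compound exposure; series mostly up to about 62 µM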)
Summary of the method: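 Here, a reporter line (HEK293H, beta-lactamase under a UAS) measures PPARd signaling. Compounds are tested against agonist L165041 at 300 nM final concentration over 17 h at 37 C, with fluorescence read after substrate.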

[19] = target: Bile acid receptor (Homo sapiens) (UniProt Q96RI1); experiment: qHTS assay to identify small molecule agonists of the farnesoid-X-receptor (FXR) signaling pathway (AID 743220; active = well fitted activation curve with a large enough effect in the signal ratio in the repeat runs, not every such curve was filed as active; the % refers to the signal ratio)
Summary of the method: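 FXR-UAS-bla HEK 293T cells carrying a UAS-driven beta-lactamase reporter were plated for 5 h at 37C/5% CO2, then exposed to DMSO-dissolved Tox21 10K compounds for 16 h at 37C. A LiveBLAzer B/G FRET substrate was loaded for 2 h at room temperature before fluorescence reading.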

Vitamin D3 receptor (Homo sapiens), sequence (P11473 whole entry, looked up): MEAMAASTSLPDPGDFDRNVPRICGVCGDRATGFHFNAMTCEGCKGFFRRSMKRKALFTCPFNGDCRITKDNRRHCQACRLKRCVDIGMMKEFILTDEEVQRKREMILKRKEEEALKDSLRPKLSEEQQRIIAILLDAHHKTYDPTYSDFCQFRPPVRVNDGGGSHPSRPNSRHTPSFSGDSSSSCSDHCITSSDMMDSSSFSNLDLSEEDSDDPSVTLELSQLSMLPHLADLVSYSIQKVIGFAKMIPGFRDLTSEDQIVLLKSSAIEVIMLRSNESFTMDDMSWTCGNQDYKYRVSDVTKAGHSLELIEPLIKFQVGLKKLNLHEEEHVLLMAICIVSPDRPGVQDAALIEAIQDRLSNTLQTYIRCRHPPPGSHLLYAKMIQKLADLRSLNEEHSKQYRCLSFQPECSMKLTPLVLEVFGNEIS
Peroxisome proliferator-activated receptor delta (Homo sapiens), sequence (Q03181 whole entry, looked up): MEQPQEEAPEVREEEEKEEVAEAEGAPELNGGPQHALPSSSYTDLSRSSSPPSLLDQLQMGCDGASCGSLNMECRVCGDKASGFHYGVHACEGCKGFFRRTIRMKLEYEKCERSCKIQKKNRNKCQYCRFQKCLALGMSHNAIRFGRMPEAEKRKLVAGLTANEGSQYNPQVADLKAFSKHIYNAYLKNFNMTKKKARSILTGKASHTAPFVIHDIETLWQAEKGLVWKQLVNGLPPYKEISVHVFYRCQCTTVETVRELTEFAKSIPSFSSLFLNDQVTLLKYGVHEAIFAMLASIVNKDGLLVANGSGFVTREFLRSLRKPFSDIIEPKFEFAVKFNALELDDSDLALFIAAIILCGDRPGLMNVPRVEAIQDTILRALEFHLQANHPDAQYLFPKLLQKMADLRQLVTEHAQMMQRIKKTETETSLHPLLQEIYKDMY
Bile acid receptor (Homo sapiens), sequence (Q96RI1 whole entry, looked up): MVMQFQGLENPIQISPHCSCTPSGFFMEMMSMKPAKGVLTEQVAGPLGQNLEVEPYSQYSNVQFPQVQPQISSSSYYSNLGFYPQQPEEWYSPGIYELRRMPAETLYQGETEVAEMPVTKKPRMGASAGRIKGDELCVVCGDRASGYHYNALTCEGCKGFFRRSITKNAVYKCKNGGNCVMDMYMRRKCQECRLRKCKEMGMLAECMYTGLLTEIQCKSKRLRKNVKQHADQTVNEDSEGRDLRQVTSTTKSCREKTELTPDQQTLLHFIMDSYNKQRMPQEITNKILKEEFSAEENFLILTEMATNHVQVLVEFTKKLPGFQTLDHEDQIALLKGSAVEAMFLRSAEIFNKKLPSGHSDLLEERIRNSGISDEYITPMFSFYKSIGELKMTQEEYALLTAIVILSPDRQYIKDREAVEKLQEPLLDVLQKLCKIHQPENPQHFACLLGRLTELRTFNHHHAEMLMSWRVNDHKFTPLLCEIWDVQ

| Compound | Potency [1] | outcome [2] | outcome [3] | Potency [4] | Potency [5] | outcome [6] | outcome [7] | Potency [8] | outcome [9] | outcome [10] | outcome [11] | outcome [12] | outcome [13] | outcome [14] | Potency [15] | outcome [16] | Potency [17] | outcome [18] | outcome [19] |
| --- | --- | --- | --- | --- | --- | --- | --- | --- | --- | --- | --- | --- | --- | --- | --- | --- | --- | --- | --- |
| CCNc1nc(Cl)nc(NC(C)C)n1 | inactive | inactive | inactive | inactive | inactive | inactive | inactive | inactive | inactive | inactive | inactive | inactive | inactive | inactive | inactive | inactive | inactive | – | – |
| O=P1(NCCCl)OCCCN1CCCl (stereo unspecified) | inactive | – | inactive | inactive | inactive | – | – | inactive | inactive | inactive | inactive | inactive | inactive | inactive | inactive | inactive | inactive | – | – |
| Clc1cnc(Oc2ccc(Oc3ncc(Cl)cc3Cl)cc2)c(Cl)c1 | inactive | inactive | inactive | – | inactive | inactive | inactive | inactive | inactive | inactive | inactive | inactive | inactive | inactive | inactive | inactive | inactive | inactive | inactive |
| Cl/C=C/Cl | inactive | inactive | inactive | inactive | inactive | inactive | inactive | inactive | inactive | inactive | inactive | inactive | – | inactive | inactive | inactive | inactive | inactive | – |
| Sc1ccccc1 | – | inactive | inactive | inactive | inactive | inactive | inactive | inactive | inactive | inactive | inactive | inactive | inactive | inactive | – | inactive | 49.7 µM (active) and inactive | inactive | – |
| CCCCC(CC)C(=O)Cl (stereo unspecified) | inactive | inactive | inactive | inactive | inactive | – | – | inactive | inactive | inactive | inactive | inactive | inactive | inactive | – | inactive | inactive | – | inactive |
| CC(C)c1cccc(C(C)C)c1O | – | inactive | inactive | inactive | inactive | inactive | inactive | inactive | inactive | inactive | inactive | inactive | inactive | inactive | – | inactive | inactive | inactive | – |
| CCCCCCCCCCCCCCCCCC(=O)O | inactive | – | inactive | inactive | inactive | – | – | inactive | inactive | inactive | inactive | inactive | inactive | inactive | – | inactive | inactive | – | – |
| OC[C@@H](O)[C@H]1O[C@@H]2O[C@H](C(Cl)(Cl)Cl)O[C@@H]2[C@H]1O | inactive | inactive | inactive | inactive | inactive | – | – | inactive | inactive | inactive | inactive | inactive | inactive | inactive | – | inactive | inactive | inactive | – |
